Results as given in the supplement of paper PMC3334620.
Whole data set: some 33,000 sequences, median “E-score (-0.5 to 0.5)” near -0.011, cut for the highest 2% near 0.28. What follows is part of a selection rich in the highest values, with near analogues and random picks from the rest.

molecular target: T1, Gcr1 (UniProt P07261); assay: PBM E-score (8-mer binding enrichment) (E-score (-0.5 to 0.5)); higher = stronger / more preferred TF binding; conditions: protein concentration: 100 nM; construct: GST-full length
T1 sequence: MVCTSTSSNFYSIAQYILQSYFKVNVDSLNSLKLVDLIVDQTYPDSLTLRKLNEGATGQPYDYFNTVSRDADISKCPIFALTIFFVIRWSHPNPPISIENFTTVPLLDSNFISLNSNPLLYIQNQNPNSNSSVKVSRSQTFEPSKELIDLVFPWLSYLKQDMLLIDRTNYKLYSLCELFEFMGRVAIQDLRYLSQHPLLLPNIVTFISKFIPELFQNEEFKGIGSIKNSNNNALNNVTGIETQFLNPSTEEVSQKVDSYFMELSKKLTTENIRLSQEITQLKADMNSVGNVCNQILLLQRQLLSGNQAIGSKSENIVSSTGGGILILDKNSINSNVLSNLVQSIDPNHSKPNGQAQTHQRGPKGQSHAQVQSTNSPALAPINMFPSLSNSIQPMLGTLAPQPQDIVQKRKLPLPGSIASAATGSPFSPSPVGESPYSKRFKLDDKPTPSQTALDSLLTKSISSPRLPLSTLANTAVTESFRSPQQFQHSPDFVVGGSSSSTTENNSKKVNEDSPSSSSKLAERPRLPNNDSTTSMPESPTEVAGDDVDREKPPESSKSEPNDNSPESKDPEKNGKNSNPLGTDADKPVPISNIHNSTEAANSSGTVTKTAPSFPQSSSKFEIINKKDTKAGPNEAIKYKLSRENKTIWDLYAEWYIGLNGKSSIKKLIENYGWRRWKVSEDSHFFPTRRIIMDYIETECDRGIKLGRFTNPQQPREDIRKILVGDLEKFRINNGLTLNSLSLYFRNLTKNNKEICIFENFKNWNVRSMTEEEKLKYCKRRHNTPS
Procedure: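 Universal 'all 10-mer' protein binding microarrays (Agilent AMADID 015681) probed with GST-tagged S. cerevisiae TFs (full-length or DBD) made by in vitro transcription/translation (PURExpress), about 100-200 nM. Bound TF was detected with fluorescent anti-GST. Each ungapped 8-mer (which stands for itself and its reverse complement) is scored by the PBM enrichment score (E-score), a modified Wilcoxon-Mann-Whitney statistic from -0.5 to +0.5, computed with the Universal PBM Analysis Suite. Scale: above 0.35 generally sequence-specific binding.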

Sequence	PBM E-score
CTATCGAC	-0.0454
AACCTAAG	-0.0759
ACCTCCTC	-0.194
CTCTCGCA	0.0115
AGTTGCCA	0.134
AATGGGAA	0.132
CACGCTGA	-0.0481
CCACTATC	0.368
CCGGTTCG	-0.0186
ACGGCATC	0.2
CGAAGCCA	0.272
CTGGTTGA	-0.09
CGTGCTGA	-0.14
CTTCCTAC	0.18
CCCCCGGC	-0.0149
CGCAACCG	0.24
CAACTTCA	-0.0643
CCTTCCAC	0.208
CCATTTAC	0.0873
AGGTTCCG	0.205
CAGGCGCG	-0.0119
TAGTATGA	0.0561
GGCACCAA	0.335
CTTCCTCA	0.264
ATCTAGCC	0.0906

Sequence	PBM E-score
ACTTCTTA	0.104
GAGTGGAA	0.316
CAGAACCG	0.106
ATCGTGGA	0.148
GGAAGTTA	0.339
ACAGCTTA	-0.0153
AATGGATG	0.134
CCGATACA	0.0692
AACTTCCG	0.267
GATTCCCA	0.334
AAGGTGCA	-0.0118
GTATGTCA	0.136
AGGGAAGG	-0.218
AGGCGTCA	-0.194
ACCCAAAT	0.233
CTGGTGCC	0.352
ATAGACGA	0.248
TGAAAGCA	0.00794
AGCATCCC	0.33
AGTAGCAT	-0.0355
AACTAGTT	0.0246
AACCGGGT	0.0617
CAAGAGCG	0.0229
AGCGCCCG	0.272
AGGATTGA	0.106

Sequence	PBM E-score
ACGAGAGG	-0.238
TATTTGGA	0.313
CGTGGTGC	-0.0202
GTAGTGTA	-0.0351
TCCTATAA	0.334
AAAGCTAC	-0.0941
CCCACGAG	-0.0381
TCAAGGCA	-0.127
AAATCTGG	0.292
CTCTAAAC	0.0413
AAATGGCT	0.0656
ATAGGAAC	0.319
ATGGGCTC	0.102
GCATCCGA	0.33
CATTCCAA	0.0418
CTTATAAG	-0.0238
ATACGAAG	0.293
CCTTCCGA	-0.12
AGCGCCAA	0.124
AGTTCCAC	0.0854
CCTAAATC	0.306
CCGGTTGC	0.317
CGCATAAA	0.0544
TCCGACAA	-0.0648
TAAATACA	0.161

Sequence	PBM E-score
AGTCCTCG	-0.0287
ACCAACGG	-0.0789
AACAAGTG	0.0405
CAGAGAAA	-0.0752
ATCCACTC	0.318
CGAGAGGA	-0.113
AGGTTCCA	0.327
CAGAGGAA	0.0251
CACTTCCC	0.0585
CGGGAGCC	0.337
ATCCTTAC	0.0414
ACGGTATC	-0.0774
AACCAGAA	0.281
CCAGCCGC	-0.0253
CGGGATAA	0.0532
CGCTCAAC	-0.0355
GTAGGCCA	-0.106
GCCGGAAC	0.247
AATTCGAT	-0.0107
ATAGGATC	0.158
ATCCCCGA	0.0266
TGCTGGAA	0.136
CGGCTCCA	0.0712
AAGCCTTC	-0.191
AGGAATGG	0.0654

Sequence	PBM E-score
TATCTCGA	-0.115
GGCATCTA	0.347
ACACTGGT	0.035
CTTCCGGC	0.111
ACGGGGGC	-0.08
CGTATCTC	0.0698
GAGCGTGC	-0.1
AGTGGCAG	0.287
GGACACTA	0.0929
AAGGATGA	-0.116
AAAAGGAA	0.361
AGGCTCAA	-0.283
ACTCCAAA	0.116
GATACCAA	0.154
CAACGCCC	0.0625
TAAAGAGA	0.0201
CCTCCCCG	0.0903
GGGCGCCA	0.403
CGGGGTCA	-0.096
ATTACTGA	-0.0681
ACACGCAA	0.127
CTAGCTTA	-0.172
AAACAGGA	0.363
TGGATAAA	0.11
AGCACCAC	0.235

Sequence	PBM E-score
AAGGTATC	0.158
CCCACTAA	0.241
CCGGAGAA	-0.189
TGGAACAA	-0.0703
ACGTGTTA	-0.0746
CCTTTCAG	-0.117
ACACGAAA	-0.131
ACTACTCC	0.0438
ACTACCAC	0.101
TCCCTACA	0.00308
CCGTTGAC	-0.121
CAATCGAG	0.00485
CGCTGAGC	0.0119
AACGCCTC	-0.0454
AACTGGCA	0.0707
CCTGTATA	0.2
TAAGCGGA	-0.143
ACTTCCAC	0.261
AGTGGAAC	0.364
ACCAGGAA	0.0492
AGTCCTGG	0.0342
GAAGCGGA	0.328
AAGCCGAT	-0.0786
CGGATTTC	-0.122
TTCCACAA	0.347

Sequence	PBM E-score
GCTCCGGA	0.121
CTGGCGCC	0.319
AACGCAGC	0.0364
CTGCGACA	-0.106
CTCTATTA	0.154
ATCTGGAC	0.133
CAAATTGG	0.213
GGCGTCCC	0.362
TACCTCTA	0.238
GGGCGCGA	0.187
GAGATCCC	0.0362
TCTAAGAA	0.0856
CACGCAGA	-0.137
ATGCCGGA	0.215
CCGCTAGA	-0.00443
GATGCTAC	0.338
AACATTCG	-0.0406
CGGCAGCC	0.382
AACGCGGT	-0.107
CCATTTAA	0.304
GATACTGC	-0.205
AGAAAACC	-0.0435
GCGTATAA	0.353
CGTGGTAG	-0.133
CGGTAGCC	0.296

Sequence	PBM E-score
GTCAAGGA	0.0238
AACTTCCT	0.376
CCAGCGTC	0.314
AGCAGCAT	-0.00516
CTCGGGGC	-0.101
GAAGAAGA	0.183
GGTTCCAA	0.391
GTGACATA	0.217
CCACCATC	0.0892
TCCAGAAA	0.304
TCCTGTAA	0.354
CTAGCATC	0.315
AAGCATCG	0.0291
CTGGGGTA	-0.0593
CCATCCCA	-0.053
AGACCGCT	-0.2
CTTTTTGA	0.115
CGGCGCCC	0.359
AGGCAGCG	0.0171
ACACCTTA	0.0539
AAGATGCC	0.31
CCTAAATA	0.129
AATGCCGA	-0.178
GCCGTCCC	-0.0711
ATTCTCGG	0.123

Sequence	PBM E-score
AGTCCGGA	0.0284
AGATGAGG	-0.0257
AAGCGCCT	0.0782
AATACTGA	0.0152
ACTGGAGG	0.206
ACGGTCGA	-0.354
AATGGAAC	0.154
AGGGCACC	0.13
CCCCTCAA	-0.118
CCAGAATC	0.245
CCCGGACG	-0.0526
AATAGACA	-0.116
AGACGCAT	0.231
AACATTTC	-0.0184
ACCACTAC	0.129
CTTCCTAA	0.294
GAGCGCCC	0.234
CAGGATGA	0.0175
ACGGCGCC	0.312
ACTCAACA	0.122
CGATCCAA	0.0146
CCCTGTAA	0.308
AAGATTAA	0.233
CGGGCGTA	-0.097
AAAAGACG	0.131

Sequence	PBM E-score
TGCACCCA	0.151
AGACGCGA	0.214
AGCAGCAG	-0.0192
ACATCGAC	-0.154
AAGTTCAA	0.0288
CTCCTGAA	0.085
GTCCGCAC	-0.0732
CGCGGCTC	0.117
ACTACTCG	0.0127
ACTGGAAT	0.415
AAGAAGGT	0.122
GTTTTGGA	0.122
CCAGAAGA	0.187
CGGACGCC	0.416
ATCAGCCG	-0.264
ACTGATCA	-0.148
GGGATCCC	0.419
ATATCCCA	0.116
AGTGGAGC	0.32
AGGGATGC	0.098
ACACGCAG	0.323
CGAGCCAC	-0.116
ACATCCAC	0.133
TAGCGCCA	0.181
GATACGCA	0.247

Sequence	PBM E-score
CACAAGAA	0.275
CGACATTC	-0.0306
GGCCCGCA	-0.0485
TGTAGCAA	-0.0217
CGGGAAAC	0.191
TACAAGAA	0.379
AGCGCCGA	0.0415
ATTAGGAG	0.26
GCACGCCC	-0.122
AAATCCAA	0.142
CAGACGCA	0.175
AACAGGAG	-0.0445
CCTGATCC	0.0357
ATGTTCCA	0.15
GGATCCCC	0.362
CTCATCAG	0.0338
ATGGCGCC	0.343
ACGCTTCC	0.313
ACCAATGG	0.0385
CTAGCATA	0.017
ATTTTTTG	0.228
AAGAAAAA	0.164
CGCAGGCG	0.00025
AGCTTCGG	0.17
CATTAGGC	-0.0378

Sequence	PBM E-score
TGAGGGAA	-0.101
AAATTGGG	0.295
AAGCCCGA	0.0664
AATTACAG	0.283
AAGGGGTC	-0.19
CAAAACGC	0.025
ATTCCAGG	0.097
AGAAGCCA	0.362
AGACGGAA	-0.0525
AAAACCGT	0.0768
AAGGTGCC	0.144
CAGGTATC	0.311
CGGGAGCA	-0.109
CAATGGGG	0.00495
ACCGTTAA	-0.119
ACTTCCTG	0.319
ATTAAAAG	0.239
CGCCGCAC	0.0199
CCGCAACC	0.316
ACAGAGGT	0.0543
ATAGGAAG	0.414
CTAAGGCC	0.046
CCGTCCAA	0.13
CGCCCTAG	0.143
CCAGCTTA	-0.0932

Sequence	PBM E-score
ACTTCTAA	0.0859
ACGCTTGA	0.0746
CAAATGGG	-0.0381
GCCCAAAC	0.111
GGTCGATA	-0.135
AAACGCCG	0.0308
TGAGTCCA	0.146
ACGGTTGC	-0.264
AGCTTACG	0.0302
ATTTTAGC	0.0912
AGTTCCTG	0.0262
CCGGCTGC	0.314
AAGAGGAA	0.285
CGCTTCGA	-0.0778
AGGGTTCA	-0.118
AATTCCAC	0.191
CATTTAAA	0.287
ACATTACA	0.178
CAGCTGCG	0.061
GGGATAAC	0.0951
CGCAGAGC	-0.291
CCTGGAAC	-0.0042
GCAGCTGA	0.336
GATTAGGA	0.169
ACACTAGG	-0.176

Sequence	PBM E-score
CAGGATCC	0.345
ATCACTCC	-0.0513
CCCATAGC	-0.16
ACGGATTC	0.237
CCGCATCC	0.31
CCGCTTCA	-0.0817
GAGGAACC	0.318
AGGCAGAT	0.0845
AGGCAGTA	-0.0662
GAGTTCAC	-0.0309
ACTCTCTC	-0.288
AGAACCCC	0.0794
AAGAAGCC	0.401
AGGGCAGC	0.0608
CAAGCTAC	0.108
ATCGAGGC	-0.0857
GCGCCCGC	0.315
GAGATCCA	0.174
ACGGTAAG	-0.0708
